Each structure is given as a SMILES string. Several values for one entry are separate records, joined by “and”; a condition that tells them apart may be missing. Equal entries are not always repeated. Inconclusive results are not listed. Activity calls are given as the source filed them. Unless noted, calls follow the shape of the full dose curve.

The target in the first experiment is Peroxisome proliferator-activated receptor delta (Homo sapiens) (UniProt Q03181). The experiment can be described thus: qHTS assay for small molecule agonists of peroxisome proliferator-activated receptor delta signaling (AID 588534).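 Also: 0% = DMSO basal wells and 100% = positive control agonist at 10 µM.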 The conditions noted are these: HEK293T PPARdelta-UAS-bla, beta-lactamase ratio, 18 h; series mostly up to 76.7 µM; activation: at the top concentration. In outline: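 Reporter cells were plated and held 5 hrs at 37 C before compounds were added. After 18 hrs at 37 C, CCF4 dye was loaded for 2 hrs at RT and fluorescence measured.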
Chain of Peroxisome proliferator-activated receptor delta (Homo sapiens) (Q03181 whole entry, looked up): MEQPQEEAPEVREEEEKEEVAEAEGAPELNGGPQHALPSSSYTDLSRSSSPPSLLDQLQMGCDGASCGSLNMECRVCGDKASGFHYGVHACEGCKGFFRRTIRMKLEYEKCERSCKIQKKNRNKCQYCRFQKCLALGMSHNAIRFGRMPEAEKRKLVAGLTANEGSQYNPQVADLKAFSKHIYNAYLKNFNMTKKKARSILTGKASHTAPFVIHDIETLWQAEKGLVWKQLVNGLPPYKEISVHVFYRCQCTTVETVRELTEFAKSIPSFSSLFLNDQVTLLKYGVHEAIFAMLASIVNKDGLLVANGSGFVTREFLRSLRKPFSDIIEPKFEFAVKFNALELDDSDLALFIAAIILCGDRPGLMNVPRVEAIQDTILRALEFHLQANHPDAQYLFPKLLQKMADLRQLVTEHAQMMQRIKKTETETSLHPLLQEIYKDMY
Consider `O=S(=O)(c1ccc(O)cc1)c1ccc(O)cc1`, for which the “activation” value is -5.59% (inactive).
The same measure, in the same setting: the same measure for `O=[N+]([O-])c1ccc(Oc2ccc(C(F)(F)F)cc2[N+](=O)[O-])cc1`: -5.15% (inactive).
Same read-out and setting: the same measure for `Cc1ccccc1C(=O)Nc1cccc(OC(C)C)c1`: -4.4% (inactive).
Still for that read-out and setting: in the case of `CN(C)P(=O)(N(C)C)N(C)C` it was 0.711% (inactive); in that of `CCOc1ccc(C(C)(C)COCc2cccc(Oc3ccccc3)c2)cc1`, 14.1% (inactive); in that of `O=c1[nH]c2ccccc2c(=O)o1`, -0.76% (inactive).
Consider `CN(C)c1nc(=O)n(C2CCCCC2)c(=O)n1C`, for which the “activation” value is -2% (inactive).
On the same count and under the same terms, in the case of `C=CC1(C)OC(=O)N(c2cc(Cl)cc(Cl)c2)C1=O` (stereo not drawn) it was 4.59% (inactive).
Still for that read-out and setting: in the case of `COC(=O)c1ccccc1CS(=O)(=O)NC(=O)Nc1nc(OC)cc(OC)n1` it was -5.19% (inactive); in that of `CCC[CH2][Sn]([CH2]CCC)([O]C(C)=O)[O]C(C)=O`, -7.18% (inactive).
As to `O=P(O)(O)CCCl`, the result was inactive.
Turning to `CCCCN(CC)C(=O)SCCC`, the “activation” value is 1.89% (inactive).
As for `NS(=O)(=O)C(F)(F)C(F)(F)C(F)(F)C(F)(F)C(F)(F)C(F)(F)C(F)(F)C(F)(F)F`, the “activation” value was -7.93% (inactive).
On the same count and under the same terms, in the case of `CCOP(=O)(NC(C)C)Oc1ccc(S(C)=O)c(C)c1` (stereo not drawn) it was 4.43% (inactive); in that of `CCOP(=O)(O)C(N)=O`, 7.57% (inactive).
On the same count and under the same terms, in the case of `COC(=O)c1ccccc1S(=O)(=O)NC(=O)N(C)c1nc(C)nc(OC)n1` it was 5.54% (inactive); in that of `CCOC1Oc2ccc(OS(C)(=O)=O)cc2C1(C)C` (stereo not drawn), -0.182% (inactive).
`COCc1cnc(C2=NC(C)(C(C)C)C(=O)N2)c(C(=O)O)c1` (stereo not drawn): the “activation” value is -3.93% (inactive).
In the case of `Clc1ccc([C@]2(Cn3cncn3)C[C@H](Br)CO2)c(Cl)c1`, the outcome was inactive.
As to `CCNc1nc(NC(C)(C)C)nc(SC)n1`, the “activation” value is -6.19% (inactive).
On the same count and under the same terms, in the case of `CC1CCCCC1NC(=O)Nc1ccccc1` (stereo not drawn) it was -2.11% (inactive); in that of `CCOP(=S)(OCC)SCC(=O)NC(C)C`, 2.42% (inactive); in that of `CCOc1nc(NC)nc(NC(=O)NS(=O)(=O)c2ccccc2C(=O)OC)n1`, -5.13% (inactive).
As for `C=CC(=O)OCCCCCC(C)C`, the “activation” value is -0.0557% (inactive).
Still for that read-out and setting: the same measure for `COP(=S)(OC)Oc1ccc([N+](=O)[O-])c(C)c1`: 2.66% (inactive).
Still for that read-out and setting: the same measure for `CCN(CC)C(=O)C(C)Oc1cccc2ccccc12` (stereo not drawn): -10.4% (inactive).
With `CCCCC(CC)C(=O)Cl` (stereo not drawn), the “activation” value was -0.449% (inactive).
Still for that read-out and setting: in the case of `CC(Oc1cc(Cl)c(Cl)cc1Cl)C(=O)O` (stereo not drawn) it was -2.54% (inactive).
Turning to `Cc1c(F)c(F)c(COC(=O)C2C(/C=C(\Cl)C(F)(F)F)C2(C)C)c(F)c1F` (stereo not drawn), the “activation” value was 5.4% (inactive).
The same measure, in the same setting: in the case of `Nc1ccc([N+](=O)[O-])cc1Cl` it was -0.972% (inactive).
With `CNC(=O)Oc1ccc(N(C)C)c(C)c1`, the “activation” value was 6.32% (inactive).

System in another experiment: not listed separately
The experiment is described as follows: qHTS assay for small molecule antagonists of peroxisome proliferator-activated receptor delta signaling (AID 588535; active = well fitted inhibition curve with a large enough effect in the signal ratio, with a control signal flat, not every such curve was filed as active; the % refers to the signal ratio;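 as to max response: cells co-treated with a PPAR-delta agonist as stimulator during compound exposure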). The conditions noted are these: HEK293T PPARd-UAS-bla, beta-lactamase FRET ratio, 18 h; 460 nm channel. In outline: (§1)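 Cell-based beta-lactamase assay in antagonist mode: 4000 HEK293T PPAR-delta-UAS-bla cells per well, 5 hr preincubation then 18 hr compound incubation at 37 C. IC50 obtained by Hill equation fitting.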
On the technique in general: qHTS replaces the single test concentration by a dilution series.
Take `O=S(=O)(c1ccc(O)cc1)c1ccc(O)cc1`: the max response turned out to be 45.2%.
As for `Cc1ccccc1C(=O)Nc1cccc(OC(C)C)c1`, the max response was found to be 10.6%.
The same measure, in the same setting: in the case of `CN(C)P(=O)(N(C)C)N(C)C` it was -0.709%; in that of `CCOc1ccc(C(C)(C)COCc2cccc(Oc3ccccc3)c2)cc1`, -0.606%; in that of `O=c1[nH]c2ccccc2c(=O)o1`, 29.4%.
Take `CN(C)c1nc(=O)n(C2CCCCC2)c(=O)n1C`: the max response worked out at 12.4%.
Regarding `C=CC1(C)OC(=O)N(c2cc(Cl)cc(Cl)c2)C1=O` (stereo not drawn), the max response is -9.9%.
With `COC(=O)c1ccccc1CS(=O)(=O)NC(=O)Nc1nc(OC)cc(OC)n1`, the max response is -1.25%.
On the same count and under the same terms, the same measure for `O=P(O)(O)CCCl`: -15.9%.
For `CCCCN(CC)C(=O)SCCC`, the max response came out at 5.34%.
On the same count and under the same terms, the same measure for `NS(=O)(=O)C(F)(F)C(F)(F)C(F)(F)C(F)(F)C(F)(F)C(F)(F)C(F)(F)C(F)(F)F`: 101%; for `CCOP(=O)(NC(C)C)Oc1ccc(S(C)=O)c(C)c1` (stereo not drawn): -19.9%; for `CCOP(=O)(O)C(N)=O`: 57.5%.
As to `COC(=O)c1ccccc1S(=O)(=O)NC(=O)N(C)c1nc(C)nc(OC)n1`, the max response is -42.2%.
The same measure, in the same setting: in the case of `CCOC1Oc2ccc(OS(C)(=O)=O)cc2C1(C)C` (stereo not drawn) it was -8.85%.
The same measure, in the same setting: the same measure for `COCc1cnc(C2=NC(C)(C(C)C)C(=O)N2)c(C(=O)O)c1` (stereo not drawn): -13.7%; for `Clc1ccc([C@]2(Cn3cncn3)C[C@H](Br)CO2)c(Cl)c1`: 7.61% and -41.8%.
Take `CCNc1nc(NC(C)(C)C)nc(SC)n1`: the max response turned out to be 44.7%.
Still for that read-out and setting: the same measure for `CC1CCCCC1NC(=O)Nc1ccccc1` (stereo not drawn): 3.43%; for `CCOc1nc(NC)nc(NC(=O)NS(=O)(=O)c2ccccc2C(=O)OC)n1`: 16.6%.
In the case of `C=CC(=O)OCCCCCC(C)C`, the max response is 38.5%.
Same read-out and setting: the same measure for `CCCCC(CC)C(=O)Cl` (stereo not drawn): 9%; for `CC(Oc1cc(Cl)c(Cl)cc1Cl)C(=O)O` (stereo not drawn): 52.3%; for `Cc1c(F)c(F)c(COC(=O)C2C(/C=C(\Cl)C(F)(F)F)C2(C)C)c(F)c1F` (stereo not drawn): -17%.
Same read-out and setting: the same measure for `Nc1ccc([N+](=O)[O-])cc1Cl`: -22.4%; for `CNC(=O)Oc1ccc(N(C)C)c(C)c1`: -23.4%.

The target of a further experiment is Peroxisome proliferator-activated receptor delta (Homo sapiens) (UniProt Q03181). The experiment is described as above. To be noted: HEK293T PPARd-UAS-bla, beta-lactamase FRET ratio, 18 h; series mostly up to 76.7 µM; activity change, negative = inhibition: at the top concentration. In outline:
as §1
Take `O=S(=O)(c1ccc(O)cc1)c1ccc(O)cc1`: the “activity change, negative = inhibition” value is 19.1% (inactive).
On the same count and under the same terms, in the case of `Cc1ccccc1C(=O)Nc1cccc(OC(C)C)c1` it was -8.82% (inactive); in that of `CN(C)P(=O)(N(C)C)N(C)C`, 4.41% (inactive); in that of `CCOc1ccc(C(C)(C)COCc2cccc(Oc3ccccc3)c2)cc1`, -3.81% (inactive).
The same measure, in the same setting: the same measure for `O=c1[nH]c2ccccc2c(=O)o1`: 20.3% (inactive).
Still for that read-out and setting: in the case of `CN(C)c1nc(=O)n(C2CCCCC2)c(=O)n1C` it was 4.72% (inactive).
With `C=CC1(C)OC(=O)N(c2cc(Cl)cc(Cl)c2)C1=O` (stereo not drawn), the “activity change, negative = inhibition” value was -0.0079% (inactive).
On to `COC(=O)c1ccccc1CS(=O)(=O)NC(=O)Nc1nc(OC)cc(OC)n1`, for which the “activity change, negative = inhibition” value is 0.612% (inactive).
The same measure, in the same setting: in the case of `O=P(O)(O)CCCl` it was 16.1% (inactive).
On the same count and under the same terms, the same measure for `CCCCN(CC)C(=O)SCCC`: 5.92% (inactive); for `NS(=O)(=O)C(F)(F)C(F)(F)C(F)(F)C(F)(F)C(F)(F)C(F)(F)C(F)(F)C(F)(F)F`: 21.5% (inactive).
On the same count and under the same terms, in the case of `CCOP(=O)(NC(C)C)Oc1ccc(S(C)=O)c(C)c1` (stereo not drawn) it was -4.81% (inactive).
In the case of `CCOP(=O)(O)C(N)=O`, the “activity change, negative = inhibition” value was 30.5% (inactive).
The same measure, in the same setting: the same measure for `COC(=O)c1ccccc1S(=O)(=O)NC(=O)N(C)c1nc(C)nc(OC)n1`: 1.67% (inactive); for `CCOC1Oc2ccc(OS(C)(=O)=O)cc2C1(C)C` (stereo not drawn): 9.98% (inactive).
Still for that read-out and setting: in the case of `COCc1cnc(C2=NC(C)(C(C)C)C(=O)N2)c(C(=O)O)c1` (stereo not drawn) it was -6.24% (inactive).
Turning to `Clc1ccc([C@]2(Cn3cncn3)C[C@H](Br)CO2)c(Cl)c1`, the Potency entry is “inactive”.
As for `CCNc1nc(NC(C)(C)C)nc(SC)n1`, the “activity change, negative = inhibition” value is 1.93% (inactive).
On to `CC1CCCCC1NC(=O)Nc1ccccc1` (stereo not drawn), for which the “activity change, negative = inhibition” value was 9.73% (inactive).
Regarding `CCOc1nc(NC)nc(NC(=O)NS(=O)(=O)c2ccccc2C(=O)OC)n1`, the “activity change, negative = inhibition” value is 9.47% (inactive).
Same read-out and setting: the same measure for `C=CC(=O)OCCCCCC(C)C`: 14.8% (inactive).
Still for that read-out and setting: the same measure for `CCCCC(CC)C(=O)Cl` (stereo not drawn): 8.17% (inactive); for `CC(Oc1cc(Cl)c(Cl)cc1Cl)C(=O)O` (stereo not drawn): 23.9% (inactive).
As for `Cc1c(F)c(F)c(COC(=O)C2C(/C=C(\Cl)C(F)(F)F)C2(C)C)c(F)c1F` (stereo not drawn), the “activity change, negative = inhibition” value is -6.41% (inactive).
On the same count and under the same terms, in the case of `Nc1ccc([N+](=O)[O-])cc1Cl` it was -6.84% (inactive).
The same measure, in the same setting: in the case of `CNC(=O)Oc1ccc(N(C)C)c(C)c1` it was 20.1% (inactive).

The record behind these values is PubChem BioAssay (NCATS).
